Our source for the growth values is PubChem BioAssay (NCI).

Several values for one entry are separate records, joined by “and”; a condition that tells them apart may be missing. Equal entries are not always repeated. About 83,000 compounds went through this panel and 20% of them were active in at least one assay; those are over-represented in the sample as a whole.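 Cells were grown in 96-well plates and exposed to the test compound at a single concentration for 48 hours; results are reported as percent growth, with values below 10 considered active.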 Activity calls are given as the source filed them.

Among the test systems are HCT-15 colon; HT29 colon; SNB-19 CNS; U251 CNS; PC-3 prostate; SK-MEL-5 melanoma; UACC-62 melanoma; LOX IMVI melanoma; SK-MEL-28 melanoma; SK-MEL-2 melanoma; EKVX NSCLC; SN12C renal; TK-10 renal; ACHN renal; CAKI-1 renal; HL-60(TB) leukemia; CCRF-CEM leukemia; UO-31 renal; A498 renal; SNB-75 CNS.
Holding throughout (test): NCI-60 one-dose screen, 48 h (100 = growth as untreated, 0 = no growth, -100 = all killed)
Details in all cases: 10 µM unless noted

On to `CC[C@H](C)[C@H](NC(=O)[C@H]1CCCCN1C)C(=O)N(C)[C@H](C[C@@H](OC(C)=O)c1nc(C(=O)N[C@@H](Cc2ccccc2)C[C@H](C)C(=O)O)cs1)C(C)C`, for which the growth in the assay on HCT-15 colon was 9.59% (active); in the assay with HT29 colon it was -18.7% (active); with SNB-19 CNS, 36.7% (inactive); in the assay with U251 CNS, 15% (inactive); with PC-3 prostate it was 26.1% (inactive); with SK-MEL-5 melanoma, -71.7% (active). The growth in the assay with UACC-62 melanoma was 52.8% (inactive); with LOX IMVI melanoma it was 9.84% (active); in the assay on SK-MEL-28 melanoma it was 50.6% (inactive); with SK-MEL-2 melanoma, 2.53% (active); in the assay with EKVX NSCLC it was 38.4% (inactive); in the assay with SN12C renal it was 47.5% (inactive). Besides, the growth in the assay on TK-10 renal is 22.8% (inactive); in the assay with ACHN renal it was 14.3% (inactive); in the assay with CAKI-1 renal, 35.9% (inactive); in the assay with HL-60(TB) leukemia it was -29.8% (active); with CCRF-CEM leukemia, 7.95% (active).
As for `COc1cc(C=C2C(=O)NC(=O)NC2=O)ccc1O`, the growth in the assay on HCT-15 colon is 103% (inactive); in the assay on HT29 colon it was 99.2% (inactive); with U251 CNS, 98.7% (inactive); in the assay with PC-3 prostate, 103% (inactive); with SK-MEL-5 melanoma, 109% (inactive); in the assay on UACC-62 melanoma, 92.7% (inactive). Further, the growth is 102% (inactive) in the assay with LOX IMVI melanoma; 131% (inactive) in the assay on SK-MEL-28 melanoma; 153% (inactive) with EKVX NSCLC; 96.5% (inactive) with SN12C renal; 94.4% (inactive) with UO-31 renal; 127% (inactive) with TK-10 renal. In addition, the growth with ACHN renal is 101% (inactive); in the assay with A498 renal, 69% (inactive); in the assay with HL-60(TB) leukemia, 95.6% (inactive); in the assay on CCRF-CEM leukemia it was 113% (inactive).
As for `Nc1nc(=S)nc(N)[nH]1`, the growth with HCT-15 colon is 101% (inactive); in the assay on HT29 colon, 104% (inactive); with SNB-19 CNS, 97.2% (inactive); in the assay on U251 CNS it was 97% (inactive); in the assay with SK-MEL-5 melanoma it was 103% (inactive); in the assay on UACC-62 melanoma, 101% (inactive). For the same compound, the growth was 100% (inactive) with SK-MEL-28 melanoma; 101% (inactive) in the assay with SK-MEL-2 melanoma; 92.9% (inactive) in the assay on EKVX NSCLC; 80.5% (inactive) in the assay with SN12C renal; 136% (inactive) in the assay with TK-10 renal; 103% (inactive) in the assay on ACHN renal. Also, the values for the growth with CAKI-1 renal, in the assay on A498 renal and in the assay with HL-60(TB) leukemia were 101% (inactive), 98.4% (inactive) and 92.6% (inactive), respectively.
As to `O=C1c2ccccc2C(=O)N1N1CC1c1ccccc1` (stereo not drawn), the growth in the assay on HCT-15 colon is 101% (inactive); in the assay on HT29 colon, 110% (inactive); in the assay on SNB-19 CNS, 104% (inactive); in the assay on U251 CNS, 104% (inactive); in the assay with PC-3 prostate it was 97.7% (inactive); in the assay on SK-MEL-5 melanoma it was 101% (inactive). In addition, the growth in the assay on UACC-62 melanoma is 105% (inactive); in the assay on LOX IMVI melanoma, 96.6% (inactive); with SK-MEL-28 melanoma, 108% (inactive); in the assay on SN12C renal, 104% (inactive); with TK-10 renal, 107% (inactive); in the assay with ACHN renal it was 104% (inactive). In addition, the figures for the growth in the assay on CAKI-1 renal and in the assay on A498 renal were 95.7% (inactive) and 104% (inactive), respectively.
For the compound `[N-]=[N+]=CC(=O)CCC(=O)C=[N+]=[N-]`, the growth in the assay with HT29 colon was 107% (inactive); in the assay on SNB-75 CNS it was 96.6% (inactive); in the assay on SNB-19 CNS, 99.6% (inactive); in the assay with U251 CNS, 100% (inactive); in the assay with PC-3 prostate it was 86% (inactive); in the assay with SK-MEL-5 melanoma, 116% (inactive). For the same compound, the growth in the assay with UACC-62 melanoma is 96.5% (inactive); with LOX IMVI melanoma, 94.9% (inactive); in the assay with SK-MEL-28 melanoma, 112% (inactive); in the assay with SK-MEL-2 melanoma, 113% (inactive); in the assay on EKVX NSCLC, 105% (inactive); in the assay on SN12C renal it was 107% (inactive). The growth was 71.3% (inactive) with UO-31 renal; 114% (inactive) with TK-10 renal; 95% (inactive) in the assay with ACHN renal; 97.4% (inactive) with CAKI-1 renal; 110% (inactive) in the assay with A498 renal; 76.4% (inactive) in the assay with HL-60(TB) leukemia.
Regarding `COC(=O)[C@@H](C)C[C@H](Cc1ccccc1)NC(=O)c1cccc([C@@H](C[C@H](C(C)C)N(C)C(=O)[C@@H](NC(=O)[C@H]2CCCCN2C)C2CC2)OC(C)=O)n1`, the growth in the assay on HT29 colon was -8.46% (active); with SNB-75 CNS, 27.6% (inactive); in the assay on SNB-19 CNS it was 30% (inactive); in the assay with U251 CNS, 4.48% (active); in the assay with PC-3 prostate it was 18.8% (inactive); in the assay with SK-MEL-5 melanoma, -22.6% (active). Also, the growth was 41.4% (inactive) in the assay on UACC-62 melanoma; 12.2% (inactive) with LOX IMVI melanoma; 62% (inactive) with SK-MEL-28 melanoma; 44.2% (inactive) with SK-MEL-2 melanoma; 54.6% (inactive) in the assay on EKVX NSCLC; 28.7% (inactive) with SN12C renal. Also, the growth with UO-31 renal was 40.6% (inactive); with TK-10 renal, 23.9% (inactive); with ACHN renal, 24.7% (inactive); in the assay with CAKI-1 renal it was 25.7% (inactive); with A498 renal, -4.08% (active); in the assay on HL-60(TB) leukemia it was -38.2% (active).
Regarding `CN(C)C(=S)SSC(=S)N(C)C`, the growth in the assay on HT29 colon is 61.1% (inactive) and 92.2% (inactive); in the assay with SNB-75 CNS, 109% (inactive) and 104% (inactive); in the assay with SNB-19 CNS it was 98.7% (inactive) and 98.8% (inactive); in the assay with U251 CNS, 81.2% (inactive) and 75.7% (inactive); in the assay on PC-3 prostate it was 75.5% (inactive) and 91.1% (inactive); with SK-MEL-5 melanoma, 82% (inactive). In addition, the growth with UACC-62 melanoma is 97.4% (inactive) and 96.2% (inactive); in the assay on LOX IMVI melanoma, 104% (inactive) and 108% (inactive); in the assay with SK-MEL-28 melanoma, 116% (inactive) and 114% (inactive); with SK-MEL-2 melanoma, 109% (inactive) and 108% (inactive); in the assay with EKVX NSCLC, 69.4% (inactive) and 92.7% (inactive); in the assay with SN12C renal it was 106% (inactive) and 94.8% (inactive). Moreover, the growth is 106% (inactive) and 101% (inactive) in the assay on TK-10 renal; 100% (inactive) with ACHN renal; 90.9% (inactive) with CAKI-1 renal; 95.1% (inactive) in the assay on A498 renal; 68% (inactive) and 91.5% (inactive) in the assay on CCRF-CEM leukemia.
Turning to `CN1CCc2cc3c(cc2C1O)OCO3` (stereo not drawn), the growth with HT29 colon was 96.1% (inactive) and 108% (inactive); in the assay on SNB-75 CNS, 81.1% (inactive) and 104% (inactive); with SNB-19 CNS it was 123% (inactive) and 100% (inactive); in the assay on U251 CNS, 90.6% (inactive) and 103% (inactive); in the assay with PC-3 prostate, 77% (inactive) and 89.3% (inactive); in the assay on SK-MEL-5 melanoma it was -13.9% (active) and 105% (inactive). Further, the growth in the assay on UACC-62 melanoma was 34.2% (inactive) and 94.5% (inactive); with LOX IMVI melanoma, 71.4% (inactive) and 102% (inactive); with SK-MEL-28 melanoma, 94.7% (inactive) and 115% (inactive); in the assay on SK-MEL-2 melanoma, 76.1% (inactive) and 108% (inactive); in the assay on EKVX NSCLC, 107% (inactive) and 92.8% (inactive); in the assay on SN12C renal it was 112% (inactive) and 99.6% (inactive). Further, the growth in the assay on UO-31 renal is 101% (inactive) and 82.7% (inactive); with TK-10 renal, 112% (inactive) and 111% (inactive); in the assay with ACHN renal, 100% (inactive) and 101% (inactive); in the assay with CAKI-1 renal it was 87.5% (inactive) and 95.4% (inactive); in the assay on A498 renal, 121% (inactive) and 98% (inactive); in the assay with HL-60(TB) leukemia it was 99.7% (inactive).
